The list is not random: actives were taken first. Their share in the collection is about 0.9%.
PPARg SRC2 recr = agonists of PPARg-SRC-2 recruitment, primary screen, biochemical, HTS; Peroxisome proliferator-activated receptor gamma (Homo sapiens), P37231; PPARgamma LBD-SRC-2 recruitment; activation, % at 8 µM; 200,000 compounds, 0.34% hits;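 further: 0% = vehicle and 100% = reference agonist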
Target sequence (P37231 whole entry, looked up, the tested form may be a part): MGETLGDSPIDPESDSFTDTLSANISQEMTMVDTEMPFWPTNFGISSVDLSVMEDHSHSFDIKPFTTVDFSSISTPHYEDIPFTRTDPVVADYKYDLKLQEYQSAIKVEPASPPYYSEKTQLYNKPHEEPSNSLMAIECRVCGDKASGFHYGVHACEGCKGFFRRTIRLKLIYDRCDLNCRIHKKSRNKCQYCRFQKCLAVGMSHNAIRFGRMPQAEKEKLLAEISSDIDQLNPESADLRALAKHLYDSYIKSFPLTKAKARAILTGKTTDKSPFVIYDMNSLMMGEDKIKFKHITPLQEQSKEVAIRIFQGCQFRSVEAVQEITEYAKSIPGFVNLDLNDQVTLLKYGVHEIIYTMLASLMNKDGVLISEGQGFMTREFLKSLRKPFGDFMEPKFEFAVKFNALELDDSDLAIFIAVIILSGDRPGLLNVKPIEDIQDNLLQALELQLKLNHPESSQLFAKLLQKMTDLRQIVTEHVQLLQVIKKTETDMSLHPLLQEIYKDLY
SRC1 TRFRET art = TR-FRET detection interference compounds, primary screen, artefact control for PPARgamma SRC-1 recruitment agonists, biochemical, TR-FRET emission ratio. AID 1051, 2008. TR-FRET detection artefact counter-screen; active compounds read high. 99,000 compounds, 0.34% hits. TR-FRET ratio at 8 µM; in the data active means TR-FRET ratio above about 2300
SRC3 TRFRET art = TR-FRET detection interference compounds, artefact control for PPARgamma SRC-3 recruitment agonists, biochemical, TR-FRET ratio. TR-FRET artefact counter-screen, PPARgamma/SRC-3 format; active compounds read high. TR-FRET ratio at 8 µM. 99,000 compounds, 0.39% hits. AID 1048, 2008; in the data active means TR-FRET ratio above about 2000
TR-FRET SRC-2 ct = TR-FRET signal artefacts, primary screen, artefact control for PPARgamma SRC-2 agonist project, biochemical; TR-FRET artefact counter-screen; active compounds read high; TR-FRET ratio at 8 µM; 200,000 compounds, 0.4% hits; in the data active means TR-FRET ratio above about 2000
PPARg SRC-1 ag = PPARgamma agonists recruiting SRC-1 coactivator, primary screen, biochemical; Peroxisome proliferator-activated receptor gamma (Homo sapiens), P37231; PPARgamma-SRC-1 coactivator recruitment biochemical assay; activation, % at 8 µM; 200,000 compounds, 0.41% hits; in the data active means activation above about 19%;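 further: 0% = DMSO and 100% = reference agonist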
PPARg SRC-3 ag = PPARgamma agonists recruiting SRC-3 coactivator, primary screen, biochemical; Peroxisome proliferator-activated receptor gamma (Homo sapiens), P37231; biochemical PPARgamma/SRC-3 coactivator recruitment assay; activation, % at 8 µM; 200,000 compounds, 0.26% hits; in the data active means activation above about 23%;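 further: 0% = DMSO and 100% = reference agonist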
PPARg SRC2 conf = agonists of PPARgamma SRC-2 coactivator recruitment, confirmation, biochemical, HTS; shares compounds with PPARg SRC-3 ag; activation, % at 8 µM; biochemical SRC-2 recruitment by PPARgamma; AID 1297, 2008; 790 compounds, 52% hits;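 further: 0% = vehicle alone and 100% = reference agonist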
PPARg SRC1 ag = PPARgamma agonists recruiting SRC-1 coactivator, confirmation, biochemical; shares compounds with PPARg SRC-3 ag; PPARgamma–SRC-1 coactivator recruitment biochemical assay; activation, % at 8 µM; 790 compounds, 43% hits; AID 1300, 2008; in the data active means activation above about 20%;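 further: 0% = vehicle wells and 100% = reference agonist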
PPARg SRC3 conf = PPARgamma-driven SRC-3 coactivator recruitment agonists, confirmation, biochemical; 790 compounds, 29% hits; biochemical PPARgamma-SRC-3 coactivator recruitment, agonist mode; activation, % at 8 µM; AID 1301, 2008; shares compounds with PPARg SRC-3 ag; in the data active means activation above about 24%;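 further: 0% = vehicle wells and 100% = reference agonist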
* = called active by the depositor; x = no result given. Unless noted, no stated cut-off is given here; in the data, active means activation above about 22%; inactive means the rest.

SMILES | PPARg SRC2 recr | SRC1 TRFRET art | SRC3 TRFRET art | TR-FRET SRC-2 ct | PPARg SRC-1 ag | PPARg SRC-3 ag | PPARg SRC2 conf | PPARg SRC1 ag | PPARg SRC3 conf
O=C(Cn1cnc2ccccc2c1=O)N(Cc1ccco1)c1ccc(O)cc1 | 6.0 | x | x | 1678 | 5.5 | 4.5 | x | x | x
CC(=O)Oc1c(/C=C(\C#N)C(N)=O)[nH]c2ccccc12 | 22.4* | 1870 | 1629 | 1474 | 20.7* | 10.4 | 22.3* | 12.2 | 12.9
O=C(Nc1cccc(F)c1)c1ccc2c(c1)OCO2 | 2.2 | x | x | 1477 | -4.4 | 5.9 | x | x | x
COC(=O)CSc1nc(-c2ccc(C)cc2)c2c(c1C#N)CCCC2 | 7.8 | x | x | 1539 | 3.0 | 8.8 | x | x | x
COc1cc(/C=C/C(=O)OCC(=O)Nc2ccc(C)cc2[N+](=O)[O-])ccc1O | 24.9* | 2042 | 1635 | 1465 | 15.6 | 9.1 | 12.5 | 8.4 | 8.2
S=c1[nH]nc(Cc2cccc3ccccc23)o1 | -6.6 | 1581 | 1601 | 1336 | -7.7 | 2.6 | x | x | x
CN(CCCNC(=O)CSc1cc(=O)n(C)c2cc(Cl)ccc12)Cc1ccccc1 | 19.9 | 3308* | 2993* | 2902* | 63.6* | 32.9* | 39.3* | 26.8* | 26.7*
COC(=O)c1ccc(COc2ccc(/C=N/O)cc2)o1 | 2.3 | 1957 | 1488 | 1479 | 0.0 | -2.8 | x | x | x
O=C(COC(=O)c1cc(-c2cccc3ccccc23)nc2ccccc12)NC1CCS(=O)(=O)C1 (stereo unspecified) | 10.2 | 2123 | 2043 | 1761 | 8.9 | 9.7 | x | x | x
Cc1ccc(SCC(=O)N2CCOCC2)cc1 | 3.6 | 2037 | 1350 | 1395 | 1.4 | 5.1 | x | x | x
Cc1ccc(-c2n[nH]c(=S)n2-c2ccccc2)cc1 | 5.0 | x | x | 1648 | 9.6 | 17.9 | x | x | x
CC(=O)c1sc(NC(=O)CCCOc2ccc(Cl)cc2)nc1C | 27.5* | 2292 | 2343* | 2055* | 22.4* | 20.4 | 18.9 | 15.8 | 11.9
COc1ccc2nc(SCC(=O)Nc3ccc(S(=O)(=O)N4CCCC4)cc3)c(C#N)cc2c1 | 78.1* | x | x | 4855* | 85.7* | 83.2* | 78.7* | 61.8* | 47.5*
CCN1C(=O)c2n[nH]c(C(=O)OC)c2C1=O | 3.0 | x | x | 1683 | 9.5 | 0.2 | x | x | x
COC(=O)c1ccc(COC(=O)c2ccc(S(=O)(=O)N3CCC(C)CC3)cc2)o1 | 6.7 | x | x | 1607 | 21.4* | 7.2 | x | x | x
Cc1ccnc(NC(=O)CSc2cc(=O)n(C)c3ccccc23)c1 | 75.0* | x | x | 3578* | 74.5* | 95.9* | 41.6* | 23.3* | 27.5*
O=C1NC(=S)S/C1=C\c1ccc(SCc2ccco2)o1 | 33.0* | 1829 | 1738 | 1647 | 21.2* | 14.4 | 2.5 | 6.0 | 2.3
O=C(Nc1nc2nc(-c3ccccc3)cc(=O)n2[nH]1)c1ccccc1 | 11.9 | x | x | 1675 | 1.1 | 7.7 | x | x | x
Cc1ccc(NC(N)=S)cc1 | -2.5 | 1798 | 1585 | 1437 | -3.5 | -2.9 | x | x | x
O=C(N/N=C/c1ccc(N2CCOCC2)o1)c1cccc(C(F)(F)F)c1 | 23.6* | x | x | 1609 | 11.7 | 12.7 | 5.6 | 3.8 | 3.9
COc1ccc(OC)c(C(=O)c2coc3ccc(OC(C)=O)cc23)c1 | 8.1 | 1958 | 1620 | 1617 | 2.7 | 3.7 | x | x | x
COc1ccc(-c2nc(-c3cccs3)c(-c3cccs3)[nH]2)cc1OC | 28.1* | x | x | 2267* | 23.0* | 29.7* | 35.3* | 30.7* | 26.0*
Cc1ccc(-c2cc(C(=O)N(C)Cc3cnn(C)c3C)c3cc(Br)ccc3n2)cc1 | 6.3 | 1935 | 2046 | 1910 | 6.7 | 10.2 | x | x | x
CCn1c(=O)cc(SCC(=O)Nc2ccc3c(c2)OCO3)c2ccccc21 | 47.4* | x | x | 2330* | 23.8* | 32.2* | 44.1* | 31.6* | 29.4*
CCNc1nc(Oc2ccc(F)cc2)cc(C(F)(F)F)n1 | 4.1 | 1898 | 1498 | 1629 | -3.0 | 4.0 | x | x | x
SMILES | PPARg SRC2 recr | SRC1 TRFRET art | SRC3 TRFRET art | TR-FRET SRC-2 ct | PPARg SRC-1 ag | PPARg SRC-3 ag | PPARg SRC2 conf | PPARg SRC1 ag | PPARg SRC3 conf
Cc1occc1C(=O)N/N=C/c1c[nH]c2ccccc12 | 2.5 | x | x | 1606 | 19.0* | 10.1 | 2.5 | 0.7 | 1.8
COc1ccccc1C1CC(c2ccccc2)=NN1C(=S)Nc1ccccc1 (stereo unspecified) | 37.3* | 3073* | 2517* | 2595* | 43.1* | 22.7* | 69.8* | 51.4* | 44.2*
CNC(=S)N1CCN(c2ccc(OC)cc2)CC1 | 0.1 | x | x | 1469 | 6.9 | 11.5 | x | x | x
CCOc1ccc(CCNC(=O)CSc2nnnn2C)cc1OCC | -5.8 | 1724 | 1401 | 1549 | 3.7 | 1.6 | x | x | x
CNC(=S)N1N=C(c2ccc(Br)cc2)CC1c1ccc(N(C)C)cc1 (stereo unspecified) | 20.4 | 4829* | 4796* | 3604* | 27.3* | 28.7* | 40.6* | 29.2* | 25.9*
COC(=O)c1sccc1NC(=O)Nc1ccc(Cl)c(Cl)c1 | 23.4* | x | x | 1921 | 19.4* | 14.3 | 8.0 | 2.0 | 4.2
COc1ccc(O)c(C(=O)c2cc(C#N)c(=O)n(Cc3ccccc3)c2)c1 | 1.6 | 1656 | 1633 | 1613 | 11.1 | 5.5 | x | x | x
Cn1c(=S)[nH]c2c(c1=O)C(C)(C)Cc1ccccc1-2 | 44.7* | 3109* | 2669* | 2681* | 39.7* | 24.9* | 36.6* | 24.3* | 24.2*
Cc1cc2nc(-c3ccc(SCc4ccc(C#N)cc4)nc3)[nH]c2cc1C | 12.0 | x | x | 2209* | 4.6 | 9.7 | x | x | x
CSc1ccccc1-c1n[nH]c(=S)o1 | 95.6* | 4008* | 3610* | 3652* | 69.5* | 44.5* | 50.5* | 33.0* | 34.1*
COc1ccc(-c2cn3c(C)c(C(=O)Nc4ccncc4)sc3n2)cc1 | 1.1 | x | x | 1516 | 1.0 | -14.7 | x | x | x
CC1(C)Cc2ccccc2-c2nc3n(c(=O)c21)CCS3 | 4.9 | 1872 | 1484 | 1747 | 3.7 | 6.7 | x | x | x
COc1ccc2c(c1)nc(SCC(=O)c1ccc(Br)s1)n2C | 28.4* | x | x | 1815 | 16.2 | 21.9 | 39.3* | 26.6* | 27.8*
CCn1c(SCC(=O)NC2CCCCC2)nnc1-c1cccs1 | -14.4 | x | x | 1351 | -7.7 | 3.5 | x | x | x
